Sampled rows, rich in hits. Any-hit rate of the full collection: about 12%.
BAZ2B block = inhibitors of human BAZ2B bromodomain; AID 504333; 360,000 compounds, 4.4% hits; AlphaScreen BAZ2B-H3K14Ac peptide displacement; Potency, µM (doses to about 114 µM), for inactives: at the highest dose activity change, negative = inhibition, usual class: inhibitors; Q9UIF8; further: potency means the concentration at half of the fitted maximal effect; on the % scale 0 is the no-effect control and ±100 the full control effect; nearly all actives have a fitted effect of over 60% in size
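AlphaScreen luminescence quantifies BAZ2B engagement of H3K14Ac peptide; the protein and biotinylated peptide are both at 50 nM final, buffer PBS pH 7.4 with 0.01% Tween-20, all steps at room temperature.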
G9a block = inhibitors of human histone lysine methyltransferase G9a. 350,000 compounds, 8.8% hits. G9a H3K9 monomethylation, AlphaScreen, 2 h. Q96KQ7. Potency, µM (titrated, usually from 102 µM), inactives show at the highest dose activity, negative = inhibition, hits mostly inhibitors; further: potency means the concentration at half of the fitted maximal effect; on the % scale 0 is the no-effect control and ±100 the full control effect; nearly all actives have a fitted effect of over 75% in size
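G9a (20 nM) was preincubated 15 min with compound, then reacted 2 h at room temperature with 500 nM biotin-H3K9 peptide and 20 µM SAM. Monomethyl-H3K9 detected by AlphaScreen using anti-H3K9me1 antibody.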
JMJD2A Tudor inh = JMJD2A Tudor domain (human) inhibition. AlphaScreen JMJD2A-Tudor / H3K4me3 peptide binding. Potency, µM (titrated, usually from 114 µM), for the others: at the highest dose activity change, negative = inhibition, actives largely listed as inhibitors. 390,000 compounds, 4.4% hits. AID 504339; further: potency means the concentration at half of the fitted maximal effect; on the % scale 0 is the no-effect control and ±100 the full control effect; nearly all actives have a fitted effect of over 50% in size
Target sequence (O75164 whole entry, looked up, the tested form may be a part): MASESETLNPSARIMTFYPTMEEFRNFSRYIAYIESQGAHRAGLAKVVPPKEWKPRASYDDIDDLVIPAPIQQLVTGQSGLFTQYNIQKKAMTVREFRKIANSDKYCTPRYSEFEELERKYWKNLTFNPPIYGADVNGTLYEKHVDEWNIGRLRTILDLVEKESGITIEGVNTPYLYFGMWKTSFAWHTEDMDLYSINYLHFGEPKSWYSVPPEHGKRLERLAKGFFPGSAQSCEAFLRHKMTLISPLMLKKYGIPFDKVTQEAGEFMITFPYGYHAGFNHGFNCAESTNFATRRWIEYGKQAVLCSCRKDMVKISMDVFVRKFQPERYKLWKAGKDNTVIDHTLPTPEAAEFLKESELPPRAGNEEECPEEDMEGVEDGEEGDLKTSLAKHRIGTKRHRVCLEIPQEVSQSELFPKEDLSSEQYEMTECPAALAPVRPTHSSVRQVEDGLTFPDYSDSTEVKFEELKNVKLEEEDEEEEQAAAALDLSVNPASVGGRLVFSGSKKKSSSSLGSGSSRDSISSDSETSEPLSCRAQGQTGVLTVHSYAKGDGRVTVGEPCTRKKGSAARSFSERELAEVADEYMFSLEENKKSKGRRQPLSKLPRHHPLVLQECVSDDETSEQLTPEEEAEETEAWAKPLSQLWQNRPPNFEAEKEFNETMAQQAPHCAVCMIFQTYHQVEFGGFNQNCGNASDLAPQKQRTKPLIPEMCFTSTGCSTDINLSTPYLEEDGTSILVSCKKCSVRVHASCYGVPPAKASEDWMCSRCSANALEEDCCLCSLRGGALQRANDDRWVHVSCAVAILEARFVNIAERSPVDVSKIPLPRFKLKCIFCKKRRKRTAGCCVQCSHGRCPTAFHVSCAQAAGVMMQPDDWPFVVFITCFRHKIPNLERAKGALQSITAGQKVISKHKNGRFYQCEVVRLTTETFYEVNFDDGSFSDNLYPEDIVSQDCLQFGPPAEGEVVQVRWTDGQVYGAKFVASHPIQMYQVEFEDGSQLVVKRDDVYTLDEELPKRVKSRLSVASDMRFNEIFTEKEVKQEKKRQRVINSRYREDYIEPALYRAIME
PI5P4K alpha inh = inhibitors of human PI5P4K alpha | P48426 | PI5P4Kalpha enzyme, ADP-Glo luminescence, 60 min; active compounds read low | max response, % | 330,000 compounds, 1.2% hits; active means max response of -50% or lower; inconclusive means between -30% and -50%; inactive means -30% or higher; further: value at the top dose of about 77 µM; on the % scale 0 is the no-effect control and ±100 the full control effect
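ADP-Glo luminescence end-point read after a 60 min room-temperature kinase reaction of PI5P4Kalpha plus substrate, initiated with ATP at 5 microM final. Buffer: 0.038 M HEPES pH 7.4, EGTA, 0.1% CHAPS, 5% DMSO.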
PLK1 PBD block = PLK1 (human) polo-box domain binding inhibition | P53350 | Plk1 PBD binding of FITC phosphopeptide, fluorescence polarization | Potency, µM, for the others: max response, negative = inhibition, usual class: inhibitors | 360,000 compounds, 2.8% hits | AID 720504; further: potency means the concentration at half of the fitted maximal effect; series mostly up to about 57 µM; on the % scale 0 is the no-effect control and ±100 the full control effect; nearly all actives have a fitted effect of over 65% in size
HP1b chromo inh = HP1-beta chromodomain-methylated histone interaction inhibition. Potency, µM (series often up to 114 µM), for inactives: at the top dose activity change, negative = inhibition, usual class: inhibitors. AID 540317. AlphaScreen HP1-beta / biotin-H3K9me3 peptide binding. P83916. 390,000 compounds, 0.56% hits; further: potency means the concentration at half of the fitted maximal effect; nearly all actives have a fitted effect of over 70% in size
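AlphaScreen: HP1-beta (50 nM) preformed 30 min with biotin-H3(1-18)K9me3 peptide (50 nM) in PBS pH 7.4, 0.01% Tween-20. Compound added for 30 min at RT, then streptavidin donor/nickel chelate acceptor beads (10 ug/mL) for 30 min.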
ADP-Glo counter = interferes with ADP-Glo detection without enzyme present; shares compounds with PI5P4K alpha inh; ADP-Glo detection counter-screen, luciferase luminescence, no enzyme; Potency, µM (series often up to 76.9 µM), for the others: at the highest dose activity change, negative = inhibition, hits mostly inhibitors; 1,100 tested, under 10 active
* hit, by the source's call; u = inconclusive; x = no result shown; [ ] = remark or other dose. Unless noted, the call rests on the fitted dose curve; in most records, active means well fitted curve in the direction sought with a large enough effect; inconclusive means small, poorly fitted or top-dose-only effect, or another doubt; inactive means no such curve, though single readings can be large; an effect the other way counts as inactive or inconclusive.

SMILES	BAZ2B block	G9a block	JMJD2A Tudor inh	PI5P4K alpha inh	PLK1 PBD block	HP1b chromo inh	ADP-Glo counter
CCOc1ccccc1C(=O)N(C)CC(=O)Nc1ccc(OC)cc1	-15%	15%	-11%	-6	-4%	14%	x
Cc1ccc(-c2ccc(CN3C(C)C(=O)N(Cc4cn(Cc5ccco5)nn4)CCS3(=O)=O)cc2)c(C)c1 (stereo not drawn)	x	x	x	-53*	-15%	x	-2%
CCCN1C(=O)S/C(=C/c2ccc(N3CCOCC3)o2)C1=O	u	-111%[12.7 µM]	-20%	-12	105%	20%	x
Nc1nc(N)c2cc(Sc3ccc4ccccc4c3)ccc2n1	-35%	u	-20%	-51*	1%	31%	0%
CCCCc1c(Cc2ccccc2)ncn1CCc1ccccc1OC	x	x	x	-67*	-26%	x	2%
O=C(NC1CCCCC1)C(c1ccnc2ccccc12)n1c(=O)c(-c2ccco2)nc2ccccc21 (stereo not drawn)	x	x	x	-78*	-14%	x	-5%
CS(=O)(=O)c1ccc2nc(NC(=O)c3ccc(NS(=O)(=O)c4cccc([N+](=O)[O-])c4)cc3)sc2c1	-3%	u	1%	-57*	-26%	7%	-7%
COc1ccc(C=O)cc1COc1ccc(C)cc1[N+](=O)[O-]	u	u	-21%	2	-11%	32%	x
COc1ccc(Br)cc1/C=N/NC(=O)c1cc(OC)c(OC)c(OC)c1	2%	-5%[59 µM]	-24%	2	-1%	11%	x
CC(=O)NC(c1ccc(C)cc1)c1cc([N+](=O)[O-])c2cccnc2c1O (stereo not drawn)	4.5µM*	35µM*	14µM*	-59*	-23%	-21%	3%
Cc1ccc2c(CC(=O)OCC(=O)N(CC(C)C)c3c(N)n(Cc4ccccc4)c(=O)[nH]c3=O)coc2c1	u	u	u	-59*	-13%	-9%	-1%
Cc1ccc(Cl)cc1N1CCN(S(=O)(=O)c2ccc3[nH]c(=O)c(=O)[nH]c3c2)CC1	x	-34%	u	-55*	-24%	7%	-3%
CCOc1ccc(NC(=O)CN(C)C(=O)c2cc3c(s2)CCC3)cc1OCC	x	x	x	-80*	-26%	x	-5%
O=c1cc(CN2CCN(S(=O)(=O)c3cccc(Cl)c3)CC2)c2ccc(O)cc2o1	x	x	-10%	-74*	-7%	24%[57 µM]	-6%
N#Cc1c(SCC(=O)Nc2nc3ccc(Br)cc3s2)sc2c(O)cc(=O)[nH]c12	20µM*	40µM*	25µM*	-102*	u	22µM*	6%
COCCOC(=O)c1[nH]c2c(c1C)C(=O)CC(c1ccco1)C2 (stereo not drawn)	50µM*	50µM*	45µM*	-55*	u	50µM*	-9%
O=C(Cc1ccc(S(=O)(=O)N2CCCC2)s1)N1CCN(c2ccccc2)CC1	x	u	-6%	6	-10%	12%	x
COCCNc1nc(-c2ccccc2OC)nc2ccccc12	x	4%[0.501 µM]	x	x	x	x	x
CCN(CC)C(=O)c1sc2c(c1C)c(=O)n(-c1ccc(C)c(C)c1)c(=O)n2CC(=O)Nc1ccc(OC)cc1OC	-8%	4%[59 µM]	-22%	x	x	-8%	x
CCCC1=[N+](CC(=O)c2ccccc2)CCn2cccc21	-34%	-14%[59 µM]	-15%	-13	-6%	22%	x
Cc1cc(C)cc(NC(=O)Cn2nnc(C(=O)NCc3ccc(F)cc3)c2N)c1	-14%	0%[59 µM]	10µM*	-56*	3µM*	3%	-3%
Cc1ccc(Nc2nc(-c3sc(N)nc3C)cs2)cc1	40µM*	x	50µM*	-54*	u	u	-3%
Cc1c(-c2cc(C(=O)O)on2)cnn1C	-14%	u	-17%	-51*	-12%	37%	-10%
COC(=O)[C@@]12CCCCN1[C@H](c1ccc(-c3ccc(C(C)=O)cc3)c(OC)c1)[C@@H]1C(=O)N(C)C(=O)[C@@H]12	-33%	-4%[2.33 µM]	-20%	-4	1%	10%	x
O=C(Nc1ncn[nH]1)c1ccc(Cl)c(Cl)c1	-5%	u	-19%	-12	u	47%	x
SMILES	BAZ2B block	G9a block	JMJD2A Tudor inh	PI5P4K alpha inh	PLK1 PBD block	HP1b chromo inh	ADP-Glo counter
CCOc1ccc(Nc2nc(-c3sc(N)nc3C)cs2)cc1	45µM*	35µM*	50µM*	-29	-23%	u	-8%
COc1cccc(N/N=C(\C#N)S(=O)(=O)C(C)(C)C)c1	-26%	u	-24%	-5	-8%	-13%	x
O=C(CSC1=NCCS1)NCc1ccco1	6%	12%[12.7 µM]	18µM*	-54*	3µM*	-12%	1%
CNC(=S)N(Cc1ccco1)Cc1cc2cc3c(cc2[nH]c1=O)OCCO3	-26%	79µM*	-28%	-57*	27µM*	-10%	1%
O=C1CCC(C(=O)Nc2ccc([N+](=O)[O-])cc2)N1 (stereo not drawn)	1%	-8%[59 µM]	-8%	-54*	-1%	26%	-5%
COCc1cccc(-c2csc(C(NC(C)=O)c3cccc(OC)c3)n2)c1 (stereo not drawn)	x	x	x	1	-2%	x	x
Cc1ccc2nc(SCC(=O)O)nc(C)c2c1	14%	-41%[2.33 µM]	-13%	x	-3%	24%	x
COc1ccc(CCN2CC(C(=O)N(C)C3CCOCC3)CCC2=O)cc1 (stereo not drawn)	22%	12%[59 µM]	-1%	8	-9%	14%	x
CN(C)S(=O)(=O)c1cccc(C(=O)OCC(=O)Nc2sccc2C(N)=O)c1	-8%	7%	-29%	-66*	-7%	1%	-4%
O=C(Nc1nnc(Cc2ccccc2)s1)c1cccnc1	-3%	4%[0.501 µM]	7%	3	-6%	30%	x
CCCn1c(CCC(=O)O)ccc1-c1cccs1	u	u	-26%	u	-9%	16%	x
CCOc1ccc(S(=O)(=O)N2CCN(c3ccc(C)cc3C)CC2)cc1	-4%	-7%[59 µM]	0%	-110*	3%	43%	-2%
CC(C)c1ccc(/C=C/C(=O)O)cc1	4%	2%[12.7 µM]	4%	1	-2%	40%	x
CC(C)Cc1ccc(CN2C(C)C(=O)N(Cc3cn(Cc4ccco4)nn3)CCS2(=O)=O)cc1 (stereo not drawn)	x	x	x	-64*	u	x	-4%
COc1ccc(N2CCN(C(=O)Cc3ccc(S(=O)(=O)N4CCOCC4)s3)CC2)cc1	40µM*	45µM*	45µM*	-71*	u	50µM*	2%
COc1ccc(OC)c(NC(=O)CN(Cc2ccc(F)cc2)C2CCCCC2)c1	-20%	-15%	-24%	-58*	3%	16%	-3%
CCOC(=O)c1c(C)[nH]c(C)c1S(=O)(=O)N1CCC(C(=O)Nc2cc(Cl)ccc2OC)CC1	-35%	-12%[59 µM]	-31%	x	x	7%	x

Screening results as filed in PubChem.
